PubChem BioAssay (NCI)
Compounds without any hit were thinned out: in the full panel of roughly 83,000, 20% have a hit.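 Testing used 96-well plates and a 48-hour single-concentration exposure. Example: -40 means 40% of the starting cells died.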 The source made the active and inactive calls. The calls were made as follows: active = growth percent below 10; inactive = the rest.

What was measured:
Experiment in all cases: NCI-60 one-dose screen, 48 h (100 = growth as untreated, 0 = no growth, -100 = all killed)
Conditions in all cases: 10 µM unless noted
HT29 colon = system: HT29 colon
SNB-75 CNS = system: SNB-75 CNS
SNB-19 CNS = system: SNB-19 CNS
U251 CNS = system: U251 CNS
PC-3 prostate = system: PC-3 prostate
UACC-62 melanoma = system: UACC-62 melanoma
LOX IMVI melanoma = system: LOX IMVI melanoma
SK-MEL-28 melanoma = system: SK-MEL-28 melanoma
SK-MEL-2 melanoma = system: SK-MEL-2 melanoma
SK-MEL-5 melanoma = system: SK-MEL-5 melanoma

Measured: growth

Oc1ccccc1/C=N\Nc1ccccc1
active: UACC-62 melanoma -5.08%
inactive: HT29 colon 95.9% | SNB-75 CNS 71.9% | SNB-19 CNS 86% | U251 CNS 75.9% | PC-3 prostate 36.3% | LOX IMVI melanoma 53% | SK-MEL-28 melanoma 102% | SK-MEL-2 melanoma 92.1%

N#Cc1c(N2CCOCC2)nc2sc3cc(Cl)ccc3n2c1=N
inactive: HT29 colon 98.5% | SNB-75 CNS 63.7% | SNB-19 CNS 77.8% | U251 CNS 96.6% | PC-3 prostate 75.9% | UACC-62 melanoma 89.4% | LOX IMVI melanoma 93% | SK-MEL-28 melanoma 103% | SK-MEL-2 melanoma 103%

O=[N+]([O-])c1ccc(Oc2cccc(C(F)(F)F)c2)c([N+](=O)[O-])c1
inactive: SNB-75 CNS 92.2% | SNB-19 CNS 74.5% | U251 CNS 18.3% | PC-3 prostate 88.9% | UACC-62 melanoma 34.1% | SK-MEL-28 melanoma 104% | SK-MEL-2 melanoma 11.7%
active: HT29 colon -4.93% | LOX IMVI melanoma 8.07%

CCn1c2c(c3ccccc31)SC1c3cccn3CCN1C2=S (stereo unspecified)
inactive: HT29 colon 90.2% | SNB-75 CNS 79.6% | SNB-19 CNS 95.8% | U251 CNS 93.8% | PC-3 prostate 89.1% | UACC-62 melanoma 81% | LOX IMVI melanoma 96.8% | SK-MEL-28 melanoma 110% | SK-MEL-2 melanoma 89.9%

CC12CCCCC1C(C(N)=O)C(=O)O2 (stereo unspecified)
inactive: HT29 colon 112% | SNB-75 CNS 96.1% | SNB-19 CNS 100% | U251 CNS 104% | PC-3 prostate 101% | UACC-62 melanoma 98.8% | LOX IMVI melanoma 96.4% | SK-MEL-28 melanoma 105% | SK-MEL-2 melanoma 104%

O=C(OC[C@H]1O[C@H](OC(=O)c2cc(O)c(O)c(OC(=O)c3cc(O)c(O)c(O)c3)c2)[C@H](OC(=O)c2cc(O)c(O)c(OC(=O)c3cc(O)c(O)c(O)c3)c2)[C@@H](OC(=O)c2cc(O)c(O)c(OC(=O)c3cc(O)c(O)c(O)c3)c2)[C@@H]1OC(=O)c1cc(O)c(O)c(OC(=O)c2cc(O)c(O)c(O)c2)c1)c1cc(O)c(O)c(OC(=O)c2cc(O)c(O)c(O)c2)c1
active: LOX IMVI melanoma 7.17%
inactive: HT29 colon 33.5% | SNB-75 CNS 53.6% | SNB-19 CNS 36.6% | U251 CNS 22.3% | PC-3 prostate 38% | UACC-62 melanoma 10.6% | SK-MEL-28 melanoma 78.6% | SK-MEL-2 melanoma 80.4%

CN(C)c1ccc2[nH]c3c(C(N)=O)cc(=O)c(=O)c=3oc2c1
active: LOX IMVI melanoma 8.85%
inactive: HT29 colon 127% | SNB-75 CNS 52.7% | SNB-19 CNS 74.4% | U251 CNS 35.4% | PC-3 prostate 59.3% | UACC-62 melanoma 62.6% | SK-MEL-28 melanoma 85.8% | SK-MEL-2 melanoma 85.4%

Cc1ccsc1/C=C/C1=NCCCN1C
inactive: HT29 colon 99.3% | SNB-75 CNS 102% | SNB-19 CNS 104% | U251 CNS 100% | PC-3 prostate 90.5% | UACC-62 melanoma 106% | LOX IMVI melanoma 95.6% | SK-MEL-28 melanoma 103% | SK-MEL-2 melanoma 92.6%

CN(C(=O)c1ccccc1)N(C)C(=O)c1ccccc1
inactive: HT29 colon 93.4% | SNB-75 CNS 105% | SNB-19 CNS 101% | U251 CNS 108% | PC-3 prostate 91.6% | UACC-62 melanoma 102% | LOX IMVI melanoma 106% | SK-MEL-28 melanoma 110% | SK-MEL-2 melanoma 106%

COc1cc([C@@H]2c3cc4c(cc3C(O[C@@H]3O[C@@H]5CO[C@@H](c6cccs6)OC5[C@H](O)[C@H]3O)C3COC(=O)[C@@H]32)OCO4)cc(OC)c1O (stereo partly specified)
active: HT29 colon -24.8% | SNB-75 CNS -37% | SNB-19 CNS 1.98% | U251 CNS -15.5% | PC-3 prostate 4.52% | UACC-62 melanoma -54.3% | LOX IMVI melanoma -37.3% | SK-MEL-28 melanoma -29% | SK-MEL-2 melanoma -47.3%

Nc1c2ccccc2nc2ccccc12 (tested in a mixture with another compound)
active: HT29 colon 0.0152% | UACC-62 melanoma 5.82% | LOX IMVI melanoma 4.92% | SK-MEL-2 melanoma -5.63%
inactive: SNB-75 CNS 31.9% | SNB-19 CNS 29.4% | U251 CNS 13.7% | PC-3 prostate 17% | SK-MEL-28 melanoma 36.2%

CCCCCCCCCCC[C@@H](C[C@H]1OC(=O)[C@H]1CCCCCC)OC(=O)[C@@H](CC(C)C)NC=O
inactive: HT29 colon 38.4% | SNB-75 CNS 82.4% | SNB-19 CNS 55.6% | U251 CNS 63% | PC-3 prostate 50.4% | UACC-62 melanoma 77.3% | LOX IMVI melanoma 14.1% | SK-MEL-28 melanoma 111% | SK-MEL-2 melanoma 55.9%

O=C1CN(CO)C(=O)CN1CO
inactive: HT29 colon 109% | SNB-75 CNS 94.2% | SNB-19 CNS 101% | U251 CNS 100% | PC-3 prostate 95.4% | UACC-62 melanoma 98.3% | LOX IMVI melanoma 99.7% | SK-MEL-28 melanoma 112% | SK-MEL-2 melanoma 121%

CC(C)c1nc(N(C)S(C)(=O)=O)nc(-c2ccc(F)cc2)c1/C=C/[C@@H](O)C[C@@H](O)CC(=O)O
inactive: HT29 colon 104% | SNB-75 CNS 107% | SNB-19 CNS 115% | U251 CNS 61.7% | PC-3 prostate 69.3% | UACC-62 melanoma 102% | LOX IMVI melanoma 81.3% | SK-MEL-28 melanoma 107% | SK-MEL-2 melanoma 97.8%

Cc1cc(NC(=O)Nc2cccc3ccccc23)no1
inactive: HT29 colon 108% | SNB-75 CNS 91.4% | SNB-19 CNS 105% | U251 CNS 93.6% | SK-MEL-5 melanoma 99% | UACC-62 melanoma 90.6% | LOX IMVI melanoma 95.9% | SK-MEL-28 melanoma 116% | SK-MEL-2 melanoma 101%

CCN1C(=O)c2ccc3c4c(ccc(c24)C1=O)C(=O)N(CCCNCc1ccccc1OC)C3=O
active: HT29 colon -48.8% | SNB-75 CNS -71.5% | SNB-19 CNS -64.1% | U251 CNS -86.3% | PC-3 prostate 0.702% | UACC-62 melanoma -88.3% | SK-MEL-28 melanoma 3.31%

CCCc1nn(C)c2c(=O)[nH]c(-c3cc(S(=O)(=O)N4CCN(C)CC4)ccc3OCC)nc12
inactive: HT29 colon 99.1% | SNB-75 CNS 104% | SNB-19 CNS 103% | U251 CNS 94.5% | PC-3 prostate 91.1% | LOX IMVI melanoma 93.9% | SK-MEL-28 melanoma 116% | SK-MEL-2 melanoma 96.6%

CCC1(c2ccccc2)Oc2ccccc2-n2c(C#N)c3ccccc3c2C1=O (stereo unspecified)
inactive: HT29 colon 96.8% | SNB-75 CNS 95.9% | SNB-19 CNS 106% | U251 CNS 96.7% | PC-3 prostate 93.8% | LOX IMVI melanoma 103% | SK-MEL-28 melanoma 114% | SK-MEL-2 melanoma 103%

COc1c(C)c2c(c(O)c1C/C=C(\C)CCC(=O)OCCN1CCOCC1)C(=O)OC2
inactive: SNB-75 CNS 49.1% | SNB-19 CNS 28% | U251 CNS 14.7% | PC-3 prostate 23.2% | UACC-62 melanoma 23.6% | LOX IMVI melanoma 18.4% | SK-MEL-2 melanoma 25.7%
active: HT29 colon 1.17%

CC(=O)O[C@H]1C(=O)[C@@]2(C)C([C@H](OC(=O)c3ccccc3)[C@]3(O)C[C@H](OC(=O)[C@H](O)[C@@H](NC(=O)c4ccccc4)c4ccccc4)C(C)=C1C3(C)C)[C@]1(OC(C)=O)CO[C@@H]1C[C@@H]2O (stereo partly specified)
active: HT29 colon 3.07% | SNB-75 CNS -19% | SK-MEL-2 melanoma -5.52%
inactive: SNB-19 CNS 36.2% | U251 CNS 13.5% | PC-3 prostate 19.7% | UACC-62 melanoma 42.5% | LOX IMVI melanoma 44.3% | SK-MEL-28 melanoma 57.5%

S=C1SCN(Cc2ccccc2)CN1Cc1ccco1
inactive: HT29 colon 27.4% | SNB-75 CNS 92.1% | SNB-19 CNS 101% | U251 CNS 97.3% | PC-3 prostate 90.3% | LOX IMVI melanoma 81.6% | SK-MEL-28 melanoma 105% | SK-MEL-2 melanoma 81.1%

O=c1c(O)cccn1CCCNCCCN(CCCn1cccc(O)c1=O)CCCn1cccc(O)c1=O
inactive: HT29 colon 111% | SNB-75 CNS 104% | SNB-19 CNS 99.8% | U251 CNS 93.8% | SK-MEL-5 melanoma 105% | UACC-62 melanoma 100% | LOX IMVI melanoma 83.8% | SK-MEL-28 melanoma 116% | SK-MEL-2 melanoma 122%

Clc1ccc(CCC(Cn2ccnc2)Sc2c(Cl)cccc2Cl)cc1 (stereo unspecified)
inactive: HT29 colon 26.7% | SNB-75 CNS 92.5% | SNB-19 CNS 80.2% | U251 CNS 57.2% | PC-3 prostate 26.5% | UACC-62 melanoma 55% | LOX IMVI melanoma 40.5% | SK-MEL-28 melanoma 102% | SK-MEL-2 melanoma 72.8%

C=CC1=C(C(=O)O)N2C(=O)[C@@H](NC(=O)/C(=N\O)c3csc(N)n3)[C@H]2SC1 (stereo in doubt)
inactive: HT29 colon 104% | SNB-75 CNS 92.4% | SNB-19 CNS 114% | U251 CNS 92.1% | PC-3 prostate 95.3% | UACC-62 melanoma 114% | LOX IMVI melanoma 88.1% | SK-MEL-28 melanoma 111% | SK-MEL-2 melanoma 122%

COc1ccc2[nH]c(-c3ccccc3)cc2c1
inactive: HT29 colon 102% | SNB-75 CNS 88% | SNB-19 CNS 93.4% | U251 CNS 107% | SK-MEL-5 melanoma 97% | UACC-62 melanoma 84.7% | LOX IMVI melanoma 105% | SK-MEL-28 melanoma 110% | SK-MEL-2 melanoma 101%

C/C(=C\CCc1ccsc1)CC/C=C(\C)CCCN1CCC(CO)CC1
inactive: SNB-75 CNS 41.1% | SNB-19 CNS 52.6% | PC-3 prostate 41.2%
active: HT29 colon -42.6% | U251 CNS -3.53% | UACC-62 melanoma -83.4% | SK-MEL-28 melanoma 9.39%

CCc1ccc(CCN2C(=O)c3ccccc3C2=O)nc1
inactive: HT29 colon 109% | SNB-75 CNS 99% | SNB-19 CNS 91.7% | U251 CNS 103% | SK-MEL-5 melanoma 107% | UACC-62 melanoma 98.6% | LOX IMVI melanoma 101% | SK-MEL-28 melanoma 118%

C/C(=C\CCc1ccoc1)CC/C=C(\C)CCCN1CCC(CO)CC1
inactive: SNB-75 CNS 36.4% | SNB-19 CNS 76.2% | U251 CNS 40% | PC-3 prostate 57.8% | SK-MEL-28 melanoma 56.3%
active: HT29 colon 6.48% | UACC-62 melanoma -63.3%

Cc1cc(NCCCNc2ccnc3cc(Cl)ccc23)nc(N2CCN(C)CC2)n1
inactive: HT29 colon 15.2% | SNB-75 CNS 76.6% | SNB-19 CNS 115% | U251 CNS 69.7% | PC-3 prostate 51.5% | UACC-62 melanoma 33.4% | SK-MEL-28 melanoma 88.3%

Cc1scc2c1N(C(=O)CN1CCN(C)CC1)c1ccccc1NC2=O
inactive: HT29 colon 104% | SNB-75 CNS 110% | SNB-19 CNS 111% | U251 CNS 99.6% | PC-3 prostate 98% | LOX IMVI melanoma 99.7% | SK-MEL-28 melanoma 110% | SK-MEL-2 melanoma 113%
